We go through 106 compounds from ChEMBL document CHEMBL4513216, “Probing the Open Global Health Chemical Diversity Library for Multistage-Active Starting Points for Next-Generation Antimalarials” (ACS Infect Dis, 2020).

Screen size: about 65,000 compounds; about 2,100 (3.2%) showed an effect of 50% or more. The median lay at about -52%. The entries come from a sample that favours strong results as a whole.

In the test the test system is Plasmodium falciparum. The test can be described thus: Screen against P. falciparum Asexual Blood Stage (ABS), at 5uM. As to conditions: tested at 5 uM. Type of test: functional, Dd2.
Regarding `O=C(COCCOc1ccccc1)NC1CCN(c2ncccn2)CC1`, the INHIBITION was -7.73%.
To `C[C@@H]1CN(CCOc2ccc(Cl)cc2)CC[C@@]1(O)C1CCOCC1` belongs -28.8%.
As for `CN1CC2(CCN(Cc3cccc(C#N)c3)CC2)CC1=O`, the INHIBITION came to -15.1%.
As to `Cc1cccc(N2CCN(C(=O)Nc3cnn(CC(N)=O)c3)CC2)c1`, the INHIBITION stood at -67.3%.
Next, `COCC1c2c(cnn2C)CCN1C(=O)c1cscn1` (stereo unspecified): -109%.
To `O=C1NC(c2ccccc2)=N[C@@]12CC[C@@H]1CN(Cc3ccncc3)C[C@@H]12` belongs 15.3%; to `O=C(Nc1nccs1)NC1CCN(Cc2ccccc2)C1` (stereo unspecified), -9.31%.
Next, `COC1CCN(CCNC(=O)NCC(C)c2cccc(C)c2)CC1` (stereo unspecified): 54.5%; `O=C([C@H]1C[C@@H]2CCN(c3cccc(F)c3)C[C@H]2O1)N1CCCC1`: -20.3%; `CCn1ccnc1C1CCCN(c2nccc3ccccc23)C1` (stereo unspecified): 30.8%.
Take `COCCCn1ccc(NC(=O)NCCCn2ccnc2)n1`: the INHIBITION is listed as -58.9%.
`C[C@@H](N)C(=O)N1CC2(CCNCC2)c2cc(Cl)ccc21`: the INHIBITION was 48.2%.
For the compound `CCCC1CCCN(C(=O)Nc2ccc(F)c(C(N)=O)c2)CC1` (stereo unspecified), the INHIBITION is -46%.
For the compound `Cc1ncnc2c1CCN(C(=O)N(C)C)CC2`, the INHIBITION was -100%.
Next, `CC(=O)N(Cc1ncc(C(C)C)o1)C1CCN(Cc2cc(C)on2)C1` (stereo unspecified): -83.8%; `Cc1cc2c(c(-c3cncc(C(=O)N4CCCC4)n3)c1)OC(CN)C2` (stereo unspecified): 4.12%; `Cc1ccc(CN2CCOC3(COCCN(CCN(C)C)C3)C2)o1` (stereo unspecified): -69.1%.
Consider `Cn1cccc1C(=O)N1CCC2(CCN2c2ncccn2)C1` (stereo unspecified), for which the INHIBITION is given as -28.5%.
Turning to `CN(Cc1ccc2c(c1)OCCO2)Cc1nnnn1-c1ccccc1`, the INHIBITION is reported as -39.1%.
In the case of `CN(Cc1n[nH]c2c1CCC2)c1nc(C2CCCC2)nc2c1CNC2`, the INHIBITION is 2.51%.
For the compound `Cc1ccc(-c2nc(CN3CCc4c(ncn4C)C3)cs2)o1`, the INHIBITION was -159%.
For `COc1ccc(CN2CCOCC3(CCN(C4CCOCC4)C3)C2)cc1` (stereo unspecified), the INHIBITION was found to be 61%.
Next, `CN(C)C(=O)CN1CCCC1c1cccc(Cc2ccccc2F)n1` (stereo unspecified): 68.8%.
Next, `Cc1cnn(CCNCc2csc(-c3cccs3)n2)c1`: -51.7%; `Cc1cnn(CC2CN(CC(=O)Nc3cccnc3)CCO2)c1` (stereo unspecified): -66%; `CN1CCN(c2ccc3ccc(C(=O)N4CCCO4)cn23)CC1`: 6.88%.
With `COc1ccc2c(c1)C(=O)NC1(CC2)CCN(Cc2ccccc2)C1` (stereo unspecified), the INHIBITION stood at 64.7%.
Next, `O=C(NCC1(O)CCOCC1)c1ccc(F)cc1`: -171%.
As to `Cc1ccc(C(=O)N2CCCN(Cc3cccs3)CC2)n1C`, the INHIBITION is recorded as 55.6%.
With `CCN(Cc1ccncc1)c1cc(C2CCCNC2)nc(C)n1` (stereo unspecified), the INHIBITION is recorded as -121%.
Next, `CC(C)(C)c1n[nH]cc1CNCC1CCN(C2CC2)C1` (stereo unspecified): 52.2%; `Cc1nc(CNCC2CN(C)CCO2)cs1` (stereo unspecified): -102%; `Cc1nnc2n1CCN(C(=O)C(C)Oc1ccc(C#N)cc1)C2` (stereo unspecified): -140%.
Next, `CCS(=O)(=O)N1CCc2c(COCc3ccncc3)cncc2C1`: -181%.
Turning to `CCCn1nc2c(cc1=O)CN(Cc1nc(CCOC)no1)CC2`, the INHIBITION was determined as 62.4%.
To `CC(C)(CNc1cccc(Cl)c1)NC(=O)C1CCCN(CC(N)=O)C1` (stereo unspecified) belongs -34.6%.
Next, `O=C(O)c1ccnc(SCC(F)(F)F)c1`: -13.4%; `O=C1[C@@H]2CC[C@@H](CN(c3ncnc4ccsc34)C2)N1CC1CC1`: -85.4%; `Cc1ccc(OCC(=O)NS(=O)(=O)c2cccnc2)cc1C`: -19.2%.
In the case of `O=C(N1CCOCC1)[C@@]12CCO[C@@H]1CCN(Cc1cccc(F)c1)C2`, the INHIBITION is -26.7%.
In the case of `Cc1ccc(N2CC[C@@H]3[C@@H]2CCN3C(=O)Cc2ccsc2)nn1`, the INHIBITION was -93.9%.
Regarding `O=C(O)c1cc(S(=O)(=O)Nc2ccc(F)cc2F)cc2c1OCCO2`, the INHIBITION is listed as -20.9%.
To `Cc1cc(CN(C)Cc2csc(-c3cccs3)n2)n[nH]1` belongs -130%; to `CCCc1cc(NCCN2CCNC2=O)n2nccc2n1`, -34.9%; to `COCc1nc(C(=O)N2CCCC2Cn2cc(C)cn2)cs1` (stereo unspecified), -179%.
To `COc1cccc(CNCCc2cc(F)cc3c2OCOC3)c1OC` belongs 56.8%; to `CC1N(c2cnn(C)c2)C(=O)COC12CCN(c1ncccn1)CC2` (stereo unspecified), -127%.
Regarding `COc1ccccc1N1CCC(CNCc2cccc(OC)c2OC)C1` (stereo unspecified), the INHIBITION was 57%.
For the compound `NCc1ccccc1Sc1ccc(O)cc1`, the INHIBITION is listed as 56.7%.
To `Cc1nn(C)c(C)c1C1CCCN1Cc1cccc(OCC(N)=O)c1` (stereo unspecified) belongs -22.6%; to `COc1cccc(CN2CCC3(CC2)CCN(c2ncc(C)cn2)C3)c1`, -73.3%.
As for `CN(C)Cc1csc(-c2nccn2Cc2ccsc2)c1`, the INHIBITION is given as 17.1%.
To `CN(C)C(=O)c1cn2cc(-c3cccc(Cl)c3)n(CC3CC3)c(=O)c2n1` belongs -21.6%.
Next, `COCC(=O)N1C[C@@H](CN2CCCN(C)CC2)[C@@H](CO)C1`: -37.6%; `Cn1ccnc1C(O)(CCNCc1ccco1)C(F)(F)F` (stereo unspecified): 64.6%.
To `CN(C)S(=O)(=O)N1CC[C@]2(O)CCN(CCCc3cccnc3)C[C@@H]2C1` belongs -62.2%; to `OC(CN1CCN(CCOCC(F)(F)F)CC1)c1ccccc1` (stereo unspecified), -64.4%; to `COc1cccc(CN(C)C(=O)c2ccc(NC(C)=O)s2)c1OC`, -83.5%.
As for `CN1CCCC1CCn1ccnc1-c1nc(-c2ccccc2)no1` (stereo unspecified), the INHIBITION turned out to be 57.6%.
With `Cc1nc(C2(O)CCCNCC2)sc1CCOc1ccc(F)c(F)c1` (stereo unspecified), the INHIBITION was 54.5%.
To `COCc1cc(O)nc(C2CCCN(Cc3ccc(OC)cc3)C2)n1` (stereo unspecified) belongs -29.3%; to `Cc1cc(-c2cnc(NC3CCCCC3)nc2-c2ccco2)on1`, -49.1%; to `CN(C)CCCn1ccc(-c2cccc(-c3cncnc3)c2)n1`, 14.5%.
Next, `CCS(=O)(=O)N1CCC(NC(=O)c2cc3ccccc3cc2O)CC1`: 6.29%.
As for `c1cnn(CC2CN(Cc3csc(C4CCCCC4)n3)CCO2)c1` (stereo unspecified), the INHIBITION was -70%.
To `NC(=O)C1CCN(c2nc3nccc(-c4cccnc4)c3c(=O)[nH]2)CC1` belongs -16.2%.
For `CN(C)C(=O)CN1CCC2(CC1)COc1ccccc1S(=O)(=O)N(C)C2`, the INHIBITION is -44.5%.
As to `CCOCc1nn(CC2CC2)c2c1CN(Cc1cccs1)CC2`, the INHIBITION is -70.5%.
To `CN1CCC2(COCCN(Cc3ccc4c(c3)OCO4)C2)C1` (stereo unspecified) belongs -102%.
To `O=C1N[C@@H]2CCN(C(=O)C3CCC3)[C@@H]2C(=O)N1c1ccc(F)cc1` belongs 32%; to `CCS(=O)(=O)NCCNCc1ccc(Cl)c2cccnc12`, 61.5%.
Next, `Cc1ccsc1C(Cc1ccccc1)NC(=O)CSCC(N)=O` (stereo unspecified): -9.21%; `Cc1ncccc1NC(=O)c1nc2c(n1C)CCN(C(=O)C1CC1)C2`: -117%; `CC1=NN(CC(=O)N2CC[C@@H]3[C@@H](CCC(=O)N3CC(C)C)C2)CC1`: -127%.
On to `CCc1ccccc1Nc1noc2c1CN(C(=O)CNC(C)=O)CC2`, for which the INHIBITION is reported as 45.1%.
To `CC(=O)N1[C@H](CN(C)C)C[C@@H]2CN(C(=O)c3ccsc3)CC[C@@H]21` belongs -108%; to `CC(=O)c1ccc(NC(=O)c2ccc3c(c2)C2(CCCCC2)CN3)cc1`, 20.8%; to `CC(C)CCN1C2(CCN(Cc3nccs3)C2)c2ccccc2S1(=O)=O` (stereo unspecified), -17.8%.
For `COc1ccc(NC2CCCN(Cc3cnc(N(C)C)s3)C2)cc1OC` (stereo unspecified), the INHIBITION is reported as -54.2%.
Next, `Cc1cccc(CN2CCc3nnc(Cn4cccc4)n3CC2)n1`: 57.5%; `Cc1ccoc1CNCc1nnc2n1CC(C(F)(F)F)CC2` (stereo unspecified): -13.5%; `CNc1cccc(C2CCCN(C(=O)Cc3ccccc3)C2)n1` (stereo unspecified): -62.3%.
Next, `CC(NCc1ccc(C(C)(C)C)cc1)c1ccc(S(C)(=O)=O)cc1` (stereo unspecified): -7.37%; `N#Cc1ccc(NC2CCN(Cc3ccccn3)CC2)c(F)c1`: -118%; `Cc1nc(C)n(CC2CCCN2CC(=O)Nc2c(C)n[nH]c2C)n1` (stereo unspecified): 35%.
With `CC1(C)CN(Cc2c[nH]c(CC3CCCC3)n2)CC[C@]1(C)O`, the INHIBITION was -29.5%.
Regarding `COc1cc(CNCCc2cc(F)cc3c2OCOC3)cc(OC)c1`, the INHIBITION is listed as 31.1%.
To `COc1ccc2[nH]nc(CN3CCC(C(C)N(C)C)CC3)c2c1` (stereo unspecified) belongs 64.4%; to `O=C(NC1CC1)[C@@]12CCO[C@@H]1CCN(Cc1ccc3c(c1)OCO3)C2`, -28.1%; to `c1cnnc(N2CCCC2CNCc2cccs2)c1` (stereo unspecified), 55.7%.
For the compound `Fc1cccc(N2C[C@H]3CCN(c4cccnc4)C[C@H]3C2)c1`, the INHIBITION is 13.9%.
To `Cc1cnc(C)c(Oc2ccc(Cl)c(CN3CCCC3)c2Cl)n1` belongs -31.4%; to `CC(=O)NCC(=O)N1Cc2nccn2CC(COc2cccnc2)C1` (stereo unspecified), -98.1%; to `Cc1ccc(O)c(CNCC(C)c2nc3ccccc3o2)n1` (stereo unspecified), 63.2%.
On to `COCCN(C/C=C/c1ccccc1)Cc1nccs1`, for which the INHIBITION is on record as -7.08%.
Next, `O=C(N[C@@H]1CNCCC[C@H]1O)c1ccc(OCCN2CCCC2)cc1`: -65.9%; `Cc1c(C)n(CC(O)CN2CCC(O)CC2)c2c(Cl)cccc12` (stereo unspecified): 44.9%; `CCNC(=O)c1cn2cc(-c3ccccc3Cl)n(CC3CC3)c(=O)c2n1`: 43.7%.
Next, `Cc1[nH]c(=O)[nH]c(=O)c1CN1CCCC(CCc2ccc(F)cc2F)C1` (stereo unspecified): 52%; `C[C@@H]1CN(c2nc(N)nc3c2CCC3)C[C@]1(C)O`: -48.4%.
Next, `O=C(NCCn1ccnc1)N1CCCC1c1ccsc1` (stereo unspecified): -159%.
As for `Cn1ccnc1NC[C@@H]1CCC[C@@H]2CN(CC3CC3)C[C@@H]21`, the INHIBITION was -46.7%.
Next, `O=C(O)C1(Cc2cc(-c3ccc(F)cc3)no2)CCOCC1`: -19.8%.
As to `COc1ccccc1Cc1nnc(SCCS(C)(=O)=O)o1`, the INHIBITION was -75.9%.
To `CC(C)Cc1ncc2c(n1)CN(c1nc3ccccc3cc1CO)C2` belongs -50%; to `COc1cccc(N2CCN(Cc3nccn3C(C)C)CC2=O)c1`, -72.4%.
